Experimental data taken from PubChem BioAssay AID1053133 (Broad Institute, 2014).
Hit rate of the full screen: of about 89,000 compounds, about 10 (0.01%) were called active. Roughly 10% stayed inconclusive and do not appear here. Rule as the data show it: active = activity change below about -37% (passing the limit was not always enough); inconclusive = no clear call, values can overlap the other calls; tested in A549 cells. Only a sample is shown.

experiment: blocks a specific stage of Vaccinia orthopoxvirus infection, primary screen, cell-based, single point (AID 1053133); conditions: Vaccinia-infected cells, mCherry/Venus stage reporter fluorescence, stronger effect = lower value, concentration not given here; activity change (Venus): measured here: Venus reporter, other viral stage

SMILES | activity change (Venus) | activity change (mCherry)
N#Cc1cccc(-c2ccc([C@H]3[C@@H](CO)N[C@@H]3CNC(=O)C3CCC3)cc2)c1 | -1.58% | -4.87% (inactive)
COc1ccc2c3c(n(C)c2c1)[C@H](CO)N(CC1CCCCC1)CC31CCN(Cc2nccs2)CC1 | -17.6% | -20.4% (inactive)
C/C=C/c1ccccc1[C@H]1[C@@H](C#N)N(C(=O)Cc2ccccn2)[C@@H]1CO | -12.5% | -21.2% (inactive)
CCNC(=O)[C@H]1[C@H](CO)[C@H]2Cn3c(cccc3=O)[C@@H]1N2Cc1cc(F)ccc1F | 15.1% | 12.8% (inactive)
O=C(C[C@@H]1CC[C@@H]2[C@H](COC[C@H](O)CN2C(=O)c2ccc3c(c2)OCO3)O1)NC1CCCC1 | 4.69% | 7.59% (inactive)
C[C@@H]1CCCCO[C@H](CN(C)S(=O)(=O)c2ccc(Cl)cc2)[C@H](C)CN([C@@H](C)CO)C(=O)c2cc(NS(=O)(=O)c3cn(C)cn3)ccc2O1 | 3.71% | 0.869% (inactive)
CNC(=O)C[C@@H]1CC[C@@H]2[C@H](COC[C@H](O)CN2Cc2ccc(C(F)(F)F)cc2)O1 | 3.54% | 4.2% (inactive)
Cc1noc(C)c1S(=O)(=O)N(C)C[C@@H]1OCCCC[C@@H](C)Oc2ccc(NC(=O)Nc3ccccc3)cc2C(=O)N([C@H](C)CO)C[C@@H]1C | 5.28% | 12.8% (inactive)
CC=Cc1ccc2n(c1=O)C[C@@H]1[C@@H](CO)[C@H](C(=O)NCc3cccc(OC)c3)N[C@H]21 (mixture of isomers) | 12.7% | 3.42% (inactive)
C/C=C/c1cnc2c(c1)C(=O)N([C@H](C)CO)C[C@H](C)[C@@H](CN(C)S(=O)(=O)c1ccccc1F)O2 | -1.53% | -5.68% (inactive)
COCC(=O)Nc1ccc2c(c1)C(=O)N(C)C[C@H](OC)[C@@H](C)CN(CCc1ccccc1)[C@@H](C)CO2 | -0.0268% | -4.99% (inactive)
O=C(C[C@@H]1C[C@@H]2c3cc(NC(=O)Nc4ccccc4F)ccc3O[C@@H]2[C@H](CO)O1)NCCc1ccccc1 | 7.27% | 9.1% (inactive)
CCCC(=O)N1CC2(C1)CN(C(=O)Nc1cccc(F)c1)[C@@H](CO)c1c2c2ccc(OC)cc2n1C | -2.53% | 2.16% (inactive)
COCC(=O)Nc1ccc2c(c1)C(=O)N(C)[C@@H]1CC[C@H](CC(=O)NCC3CC3)O[C@@H]1CO2 | 8.99% | 16% (inactive)
COc1ccc2c3c([nH]c2c1)[C@@H](CO)N(C(=O)Cc1ccccc1)CC31CCN(C)CC1 | -13.2% | -7.54% (inactive)
C[C@H](CO)N1C[C@H](C)[C@H](CN(C)C(=O)C2CCOCC2)Oc2ncc(-c3ccccc3F)cc2C1=O | 6.04% | 8.11% (inactive)
